According to PubChem BioAssay:
Active and inactive are the calls of the source.

Key:
[1] = binders of probe aFSTL3 on microarray, primary screen, stem cell growth factor project, biochemical, small-molecule microarray, fluorescence 635/667 (AID 1064); conditions: higher = more signal;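 further: measures binding of the biotinylated anti-FSTL3 antibody to printed compounds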
[2] = binders from COS7 lysate, DM2A8 probe, primary screen, torsin A project, cell lysate, small-molecule microarray, fluorescence 635/667 (AID 1065); conditions: higher = more signal, COS7 lysate expressing mutant human TOR1A
[3] = binders of probe aFGF2 on microarray, primary screen, stem cell growth factor project, biochemical, small-molecule microarray, fluorescence 635/667 (AID 1067); conditions: higher = more signal;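 further: measures binding of biotinylated aFGF2 protein to printed compounds on slides; z-score merges feature fluorescence and signal-to-noise across triplicate slides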
[4] = binders of probe aFGF10 on microarray, primary screen, stem cell growth factor project, biochemical, small-molecule microarray, fluorescence 635/667 (AID 1071); conditions: higher = more signal;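 further: score merges 667 nm spot intensity and signal to noise from triplicate slides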
[5] = target: Neurogenic locus notch homolog protein 2 (Homo sapiens) (UniProt Q04721); assay: Notch2 binders on small-molecule microarrays, primary screen, biochemical, small-molecule microarray, 635 nm fluorescence, stem cell growth factors (AID 1073); conditions: Notch2 binding, higher = more signal
[6] = target: Pro-neuregulin-1, membrane-bound isoform (Homo sapiens) (UniProt Q02297); assay: NRG1 binders on small-molecule microarrays, primary screen, psychiatric disease protein project, biochemical, small-molecule microarray, fluorescence 635/667 (AID 1075); conditions: NRG1 binding, 635 nm fluorescence, higher = more signal;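 further: score combines 667 nm spot fluorescence with signal to noise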
[7] = system: Neuregulin-1 EGF-like domain; assay: binders of neuregulin-1 EGF-like domain, primary screen, biochemical, small-molecule microarray, 635 nm fluorescence (AID 1081); conditions: small-molecule microarray binding, higher = more signal;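 further: binding of the protein to compounds printed on small-molecule microarray slides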
[8] = FRG1 promoter luciferase signal modulators, primary screen, FRG1 inhibition for FSHD, cell-based, C2C12 myotubes, firefly/Renilla luciferase, luminescence (AID 1084); conditions: higher = more signal, called active from +8 up or from −8 down
[9] = binders of probe aFST on microarray, primary screen, stem cell growth factor project, biochemical, small-molecule microarray, fluorescence 635/667 (AID 1086); conditions: higher = more signal;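 further: score merges 667 nm fluorescence with signal-to-noise of each printed compound spot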
[10] = binders of probe aHhip on microarray, primary screen, stem cell growth factor project, biochemical, small-molecule microarray, fluorescence 635/667 (AID 1087); conditions: higher = more signal;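 further: score merges spot fluorescence at 667nm with spot signal to noise ratio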
[11] = system: PRMT1 (protein arginine N-methyltransferase 1); assay: PRMT1 binders on small-molecule microarrays, primary screen, biochemical, small-molecule microarray, 635 nm fluorescence (AID 1088); conditions: small-molecule microarray binding, higher = more signal;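 further: binding of Prmt1 protein to compounds spotted on small-molecule microarray slides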
[12] = yeast growth modulation, basal conditions, primary screen, YJM789 clinical isolate, OD600, 24 h (AID 1089);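 further: growth of clinical yeast isolate S. cerevisiae YJM 789 seeded 1000 cells per well; test concentration not given here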; conditions: S. cerevisiae YJM789 growth, higher = more signal, called active from +8 up or from −8 down
[13] = fission yeast growth modulation, primary screen, strain 972, OD600, 24 h, no modulator (AID 1090);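 further: basal condition with compound alone and no growth modifier present; test concentration not given here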; conditions: S. pombe 972 growth, higher = more signal, called active from +8 up or from −8 down
[14] = S. cerevisiae growth modulation with rapamycin, primary screen, strain BY4716, OD600, 96 h (AID 1091); conditions: higher = more signal, called active from +8 up or from −8 down; further: test concentration not given here
[15] = target: Torsin-1A-interacting protein 2 (Homo sapiens) (UniProt Q8NFQ8); assay: LULL1 binders on small-molecule microarray, primary screen, cell lysate, human LULL1 lysate, 635/667 nm fluorescence (AID 1092); conditions: hLULL1 lysate binding, 635 nm fluorescence, higher = more signal;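 further: probe is lysate of COS7 cells overexpressing human LULL1; score merges per-feature 667 nm fluorescence with signal-to-noise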
[16] = E. coli growth modulation, two-sided OD650, primary screen, E. coli filamentation project, strain DRC41, 24 h (AID 1093); conditions: OD650, 24 h, higher = more signal, called active from +8 up or from −8 down;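 further: MC1000 strain lacking acrAB efflux and sulA so SOS filamentation is blocked; test concentration not given here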
[17] = small-molecule microarray binders of probe aLefty2, primary screen, biochemical, biotinylated probe, 635/667 nm fluorescence (AID 1094); conditions: higher = more signal;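 further: score merges spot fluorescence near 667 nm with spot signal-to-noise ratio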
[18] = system: Noggin (protein binding on small-molecule microarray); assay: Noggin binders on small-molecule microarray, primary screen, biochemical, 635/667 nm fluorescence (AID 1095); conditions: 635 nm fluorescence, higher = more signal;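 further: score merges 667 nm feature fluorescence with signal to noise over triplicate slides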
[19] = target: Neurogenic locus notch homolog protein 3 (Homo sapiens) (UniProt Q9UM47); assay: NOTCH3 binders on small-molecule microarray, primary screen, biochemical, 635/667 nm fluorescence (AID 1096); conditions: NOTCH3 binding, 635 nm fluorescence, higher = more signal
[20] = small-molecule microarray binders of probe aEGFR, primary screen, biochemical, biotinylated probe, 635/667 nm fluorescence (AID 1097); conditions: higher = more signal;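 further: probe is a biotinylated anti-EGFR antibody binding compounds printed on slides; score combines fluorescence near 667 nm and signal to noise of each spot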

Chain of Pro-neuregulin-1, membrane-bound isoform (Homo sapiens) (Q02297 whole entry, looked up, the tested form may be a part, canonical isoform): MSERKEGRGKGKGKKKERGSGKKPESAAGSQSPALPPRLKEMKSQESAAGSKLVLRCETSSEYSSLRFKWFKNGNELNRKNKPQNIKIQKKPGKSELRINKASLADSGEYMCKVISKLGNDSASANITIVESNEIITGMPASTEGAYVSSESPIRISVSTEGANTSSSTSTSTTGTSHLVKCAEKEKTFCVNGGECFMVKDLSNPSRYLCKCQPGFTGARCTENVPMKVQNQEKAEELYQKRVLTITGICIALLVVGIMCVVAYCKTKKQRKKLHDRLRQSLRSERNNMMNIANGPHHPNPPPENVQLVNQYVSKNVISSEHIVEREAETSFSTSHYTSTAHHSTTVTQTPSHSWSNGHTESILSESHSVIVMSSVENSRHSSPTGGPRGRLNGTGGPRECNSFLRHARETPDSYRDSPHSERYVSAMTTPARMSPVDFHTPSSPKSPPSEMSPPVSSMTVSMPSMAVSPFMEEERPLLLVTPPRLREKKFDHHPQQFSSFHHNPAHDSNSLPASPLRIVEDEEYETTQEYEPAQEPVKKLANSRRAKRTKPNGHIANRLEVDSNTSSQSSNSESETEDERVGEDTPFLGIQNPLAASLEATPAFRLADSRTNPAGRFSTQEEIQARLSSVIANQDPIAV
Chain of Neurogenic locus notch homolog protein 2 (Homo sapiens) (Q04721 whole entry, looked up, canonical isoform): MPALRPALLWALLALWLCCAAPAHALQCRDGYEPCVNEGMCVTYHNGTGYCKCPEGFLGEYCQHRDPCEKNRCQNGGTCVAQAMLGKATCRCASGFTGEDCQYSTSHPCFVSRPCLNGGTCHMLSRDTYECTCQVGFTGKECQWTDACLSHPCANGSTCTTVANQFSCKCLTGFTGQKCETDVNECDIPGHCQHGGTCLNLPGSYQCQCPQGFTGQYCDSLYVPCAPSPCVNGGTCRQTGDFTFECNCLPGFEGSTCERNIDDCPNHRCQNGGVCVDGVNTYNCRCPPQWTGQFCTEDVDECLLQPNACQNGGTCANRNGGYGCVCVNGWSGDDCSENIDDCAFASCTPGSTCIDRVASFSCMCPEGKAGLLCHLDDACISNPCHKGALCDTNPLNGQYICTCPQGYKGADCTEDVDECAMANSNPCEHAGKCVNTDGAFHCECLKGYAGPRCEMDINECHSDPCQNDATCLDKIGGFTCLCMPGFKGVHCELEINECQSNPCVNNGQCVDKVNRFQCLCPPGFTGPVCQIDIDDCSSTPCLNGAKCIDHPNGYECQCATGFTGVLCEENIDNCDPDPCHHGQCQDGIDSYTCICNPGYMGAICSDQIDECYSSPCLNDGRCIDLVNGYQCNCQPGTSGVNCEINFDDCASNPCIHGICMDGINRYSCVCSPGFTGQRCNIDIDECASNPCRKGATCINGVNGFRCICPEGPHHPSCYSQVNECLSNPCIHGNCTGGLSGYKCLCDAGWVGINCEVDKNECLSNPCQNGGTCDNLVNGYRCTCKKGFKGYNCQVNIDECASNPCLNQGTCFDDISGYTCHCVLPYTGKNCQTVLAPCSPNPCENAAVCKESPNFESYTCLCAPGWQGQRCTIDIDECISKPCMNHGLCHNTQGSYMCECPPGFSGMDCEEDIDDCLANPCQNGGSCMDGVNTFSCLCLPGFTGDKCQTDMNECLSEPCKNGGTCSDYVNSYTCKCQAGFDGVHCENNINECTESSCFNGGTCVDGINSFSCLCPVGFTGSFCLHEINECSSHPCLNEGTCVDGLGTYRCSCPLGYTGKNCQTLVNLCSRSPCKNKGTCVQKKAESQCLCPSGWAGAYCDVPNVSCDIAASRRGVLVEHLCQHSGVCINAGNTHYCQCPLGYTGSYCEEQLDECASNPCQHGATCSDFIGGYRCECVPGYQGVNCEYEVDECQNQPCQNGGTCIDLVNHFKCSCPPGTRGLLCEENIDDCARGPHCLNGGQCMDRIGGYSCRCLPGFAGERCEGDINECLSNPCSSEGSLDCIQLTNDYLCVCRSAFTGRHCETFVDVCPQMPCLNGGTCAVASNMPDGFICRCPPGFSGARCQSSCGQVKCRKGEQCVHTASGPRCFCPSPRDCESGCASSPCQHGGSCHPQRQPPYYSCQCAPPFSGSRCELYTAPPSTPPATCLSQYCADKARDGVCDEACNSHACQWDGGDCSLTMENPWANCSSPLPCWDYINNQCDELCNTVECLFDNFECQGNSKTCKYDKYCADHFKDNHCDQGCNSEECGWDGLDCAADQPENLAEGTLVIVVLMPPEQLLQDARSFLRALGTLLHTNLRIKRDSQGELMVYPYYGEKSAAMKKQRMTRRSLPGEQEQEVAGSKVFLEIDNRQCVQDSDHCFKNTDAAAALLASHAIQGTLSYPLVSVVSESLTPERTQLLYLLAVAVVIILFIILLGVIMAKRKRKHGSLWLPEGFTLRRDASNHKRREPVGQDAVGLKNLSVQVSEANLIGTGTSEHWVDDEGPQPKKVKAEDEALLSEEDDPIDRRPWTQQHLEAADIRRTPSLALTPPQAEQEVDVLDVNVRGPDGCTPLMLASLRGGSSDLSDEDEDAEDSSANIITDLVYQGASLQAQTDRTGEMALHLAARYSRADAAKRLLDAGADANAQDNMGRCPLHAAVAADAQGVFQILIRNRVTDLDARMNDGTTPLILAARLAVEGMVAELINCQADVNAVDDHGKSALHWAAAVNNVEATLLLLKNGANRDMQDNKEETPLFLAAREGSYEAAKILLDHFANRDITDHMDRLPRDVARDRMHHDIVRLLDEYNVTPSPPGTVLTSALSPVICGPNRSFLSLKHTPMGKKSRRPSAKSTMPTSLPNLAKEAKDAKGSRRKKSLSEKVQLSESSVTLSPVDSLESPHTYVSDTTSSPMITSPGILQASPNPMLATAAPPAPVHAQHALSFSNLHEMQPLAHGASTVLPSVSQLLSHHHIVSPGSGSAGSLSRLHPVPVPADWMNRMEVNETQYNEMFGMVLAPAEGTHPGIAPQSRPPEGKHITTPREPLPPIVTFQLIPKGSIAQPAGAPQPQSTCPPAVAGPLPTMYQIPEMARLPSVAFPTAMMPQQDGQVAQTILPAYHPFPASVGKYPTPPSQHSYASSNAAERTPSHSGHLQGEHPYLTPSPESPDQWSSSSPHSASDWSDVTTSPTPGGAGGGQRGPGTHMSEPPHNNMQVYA
Chain of Torsin-1A-interacting protein 2 (Homo sapiens) (Q8NFQ8 whole entry, looked up): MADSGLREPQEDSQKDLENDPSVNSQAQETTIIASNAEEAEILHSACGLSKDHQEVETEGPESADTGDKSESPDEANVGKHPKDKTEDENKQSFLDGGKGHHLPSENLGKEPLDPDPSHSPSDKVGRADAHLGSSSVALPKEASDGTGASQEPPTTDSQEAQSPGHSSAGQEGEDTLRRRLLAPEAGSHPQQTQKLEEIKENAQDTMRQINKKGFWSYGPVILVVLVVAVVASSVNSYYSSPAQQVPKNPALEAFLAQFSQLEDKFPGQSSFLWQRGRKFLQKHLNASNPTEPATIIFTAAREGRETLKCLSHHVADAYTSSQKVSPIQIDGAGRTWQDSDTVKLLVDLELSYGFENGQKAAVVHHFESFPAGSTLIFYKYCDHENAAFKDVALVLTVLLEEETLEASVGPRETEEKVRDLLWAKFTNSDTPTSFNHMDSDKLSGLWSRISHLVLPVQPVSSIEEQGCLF

| SMILES | composite z-score [1] | composite z-score [2] | composite z-score [3] | composite z-score [4] | composite z-score [5] | composite z-score [6] | composite z-score [7] | z-score [8] | composite z-score [9] | composite z-score [10] | composite z-score [11] | z-score [12] | z-score [13] | z-score [14] | composite z-score [15] | z-score [16] | composite z-score [17] | composite z-score [18] | composite z-score [19] | composite z-score [20] |
| --- | --- | --- | --- | --- | --- | --- | --- | --- | --- | --- | --- | --- | --- | --- | --- | --- | --- | --- | --- | --- |
| COc1ccc([Si](C)(C)[C@@H]2[C@@H](CC(=O)N3Cc4ccccc4C[C@H]3CO)O[C@]3(C(=O)N(C)c4c(Br)cc(C)cc43)[C@H]2C)cc1 | -0.184 | 1.03 | -0.083 | 0.441 | 0.557 | 0.815 | 1.12 | -3.35 (inactive) | 0.16 | -0.0672 | 1.54 | -0.069 (inactive) | 1.2 (inactive) | 2.03 (inactive) | 1.84 | 0.064 (inactive) | -0.174 | 1.55 | 1.12 | -0.0409 |
| CC(=O)NCCCC[C@@H]1NC(=O)[C@@H]2C[C@H](C(=O)NCCCCN(C)C)[C@H](c3cccc(OCCO)c3)N2C1=O | 0.123 | 0.537 | -0.108 | -0.107 | -0.569 | -0.283 | 1.12 | 3.26 (inactive) | 0.571 | -0.236 | 0.558 | -0.546 (inactive) | 0.595 (inactive) | -0.789 (inactive) | 1.51 | 0.187 (inactive) | -0.0124 | -0.104 | 0.465 | -0.127 |
| C=CC[C@]12N=C(c3ccc(OCCCO)cc3)O[C@H]1c1ccccc1N(Cc1ccccc1)C2=O | 1.67 | 0.473 | -0.0316 | -0.138 | 0.877 | 0.138 | 0.774 | -2.33 (inactive) | 0.625 | 0.0176 | 1.46 | -0.523 (inactive) | -0.371 (inactive) | 1.89 (inactive) | 1.04 | 0.508 (inactive) | 0.331 | 0.313 | 0.483 | -0.0692 |
| CC(C)OC(=O)C=C1C[C@@H](c2ccccc2C(F)(F)F)O[C@@H](c2ccccc2C(F)(F)F)O1 | -0.173 | -0.11 | -0.0924 | -0.443 | 0.647 | 0.113 | -0.0471 | 0.009 (inactive) | 0.2 | -0.0994 | 0.494 | -0.317 (inactive) | 1.17 (inactive) | 1.38 (inactive) | 0.675 | -0.952 (inactive) | -0.145 | 0.134 | 0.266 | -0.0776 |
| O=C1c2ccccc2[C@@]2(Cc3ccccc3N(CCN3CCOCC3)C2=O)[C@H](c2ccc(CO)cc2)N1Cc1ccccc1 | -0.0459 | -0.374 | -0.166 | -0.318 | -0.933 | -0.561 | -0.86 | -0.0352 (inactive) | -0.0633 | -0.0618 | 1.08 | -0.338 (inactive) | 0.047 (inactive) | -1.78 (inactive) | 1.4 | 0.959 (inactive) | -0.156 | -0.0855 | -0.038 | -0.172 |
| O=C1O[C@H](c2ccccc2)[C@H](c2ccccc2)N2[C@H]1[C@@H](C(=O)O)[C@]1(C(=O)Nc3ccc(C#CC4=CCCCC4)cc31)[C@H]2c1ccccc1OCCO | 0.943 | 0.914 | -0.0885 | 0.729 | 1.01 | 1.69 | 0.994 | 0.755 (inactive) | 0.792 | 1.13 | 1.53 | 1.07 (inactive) | 1.1 (inactive) | -1.55 (inactive) | 3.1 | -0.273 (inactive) | 0.196 | 1.05 | 0.941 | -0.313 |
| C[N+](C)(C)CCCCNC(=O)[C@H]1C[C@H]2C(=O)N[C@@H](Cc3ccccc3)C(=O)N2[C@H]1c1ccc(O)cc1 | 0.288 | 0.504 | -0.074 | 0.0806 | -0.601 | -0.158 | 1.22 | 0.605 (inactive) | -0.0662 | -0.0645 | 0.684 | 1.1 (inactive) | -0.0797 (inactive) | -1.15 (inactive) | -0.114 | 0.282 (inactive) | -0.108 | 1.69 | 0.471 | -0.112 |
| COc1ccc([C@H]2OC[C@@H]3CC4(CC=CC4)C(=O)N32)cc1 | 0.0596 | -0.407 | -0.129 | 0.479 | -0.321 | -0.105 | 1 | 1.43 (inactive) | -0.0135 | -0.236 | 1.08 | -0.205 (inactive) | 0.0197 (inactive) | -0.451 (inactive) | 1.24 | -0.472 (inactive) | -0.0171 | 1.08 | 0.527 | 0.0376 |
| COC(=O)[C@@]1(Cc2ccc(F)cc2)[C@H]2c3cc(C(=O)N(C)C)n(Cc4nc5ccccc5[nH]4)c3C[C@H]2CN1C(=O)c1ccccc1 | 0.258 | -1.35 | 0.349 | 0.841 | 1.66 | 2.13 | 1.13 | -0.169 (inactive) | 1.36 | -0.139 | 0.173 | 0.37 (inactive) | 0.821 (inactive) | -0.444 (inactive) | 3.36 | -0.373 (inactive) | 0.341 | -0.138 | 1.08 | 0.191 |
| COc1ccc(C(=O)Nc2ccc(CN3C(=O)[C@@]4(O[C@@H](CC(=O)N5CCC[C@H]5CO)[C@H]([Si](C)(C)c5ccc(OC)cc5)[C@H]4C)c4ccccc43)cc2)cc1 | -0.172 | 0.195 | -0.0202 | 0.577 | 1.47 | 1.3 | 1.16 | -4.05 (inactive) | 0.543 | 0.176 | 1.55 | -0.466 (inactive) | -0.838 (inactive) | -0.436 (inactive) | 2.07 | 0.632 (inactive) | -0.0134 | 1.05 | 1.09 | 0.131 |
| COCCCNC(=O)[C@@]1(Cc2ccccc2N=[N+]=[N-])N=C(c2ccc(OCCCO)cc2)O[C@H]1c1ccccc1N=[N+]=[N-] | 0.622 | 0.81 | -0.252 | 0.436 | 1.37 | 1.52 | 0.831 | -0.702 (inactive) | 1.36 | -0.26 | 1.56 | 0.253 (inactive) | -0.143 (inactive) | 2.01 (inactive) | 3.27 | -0.27 (inactive) | 0.23 | 0.0556 | 1.1 | 0.0507 |
| COc1cc2c(cc1OC)CN(C(=O)[C@H]1[C@@H]3C(=O)O[C@@H](c4ccccc4)[C@@H](c4ccccc4)N3[C@@H](c3ccc(O)cc3)[C@]13C(=O)Nc1ccc(C#CCNC(N)=O)cc13)CC2 | -0.297 | 0.0737 | -0.0473 | 0.689 | -0.0344 | 0.404 | 0.37 | 0.297 (inactive) | 0.135 | 0.0854 | 1.01 | 0.485 (inactive) | -0.363 (inactive) | 0.518 (inactive) | 0.458 | 0.395 (inactive) | 0.0386 | 0.622 | 0.46 | -0.02 |
